Experimental data taken from PubChem BioAssay (EPA / NIEHS).
Results filed as inconclusive are left out. Activity calls are given as the source filed them. How the source made its calls: active means hit-call score of the fitted dose curve at least 0.9, where 1 is the maximum; inconclusive means response in the unintended direction; inactive means score below 0.9.

Key:
[1] = target: rat Catechol-O-Methyl Transferase (COMT), Comt (gene 24267) (UniProt P22734); experiment: NVS_ENZ_rCOMT: NovaScreen (NVS) Enzymatic Assay for rat Catechol-O-Methyl Transferase (COMT) (AID 2283235)
Sequence of rat Catechol-O-Methyl Transferase (COMT), Comt (gene 24267) (P22734 whole entry, looked up): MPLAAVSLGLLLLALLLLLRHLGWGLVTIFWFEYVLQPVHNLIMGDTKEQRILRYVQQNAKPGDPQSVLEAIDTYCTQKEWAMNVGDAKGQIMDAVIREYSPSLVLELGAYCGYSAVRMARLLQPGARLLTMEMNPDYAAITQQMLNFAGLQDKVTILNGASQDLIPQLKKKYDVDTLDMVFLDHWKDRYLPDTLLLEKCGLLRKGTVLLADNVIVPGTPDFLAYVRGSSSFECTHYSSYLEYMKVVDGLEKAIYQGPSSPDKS
Experimental: NVS_ENZ_rCOMT is a biochemical, single-readout assay that uses extracted gene-proteins from Rat dorsal striatum in a tissue-based cell-free assay. Measurements were taken 0 hour after chemical dosing in a 96-well plate.NVS_ENZ_rCOMT is one of one assay component(s) measured or calculated from the NVS_ENZ_rCOMT assay. It is designed to make measurements of enzyme activity, a form of enzyme reporter, as detected with absorbance signals by HPLC and Spectrophotometry technology.Data from the assay component NVS_ENZ_rCOMT was analyzed into 1 assay endpoint. This assay endpoint, NVS_ENZ_rCOMT, was analyzed in the positive analysis fitting direction relative to DMSO as the negative control and baseline of activity. Using a type of enzyme reporter, loss-of-signal activity can be used to understand changes in the enzymatic activity as they relate to the gene Comt. Furthermore, this assay endpoint can be referred to as a primary readout, because this assay has produced multiple assay endpoints where this one serves a enzymatic activity function. To generalize the intended target to other relatable targets, this assay endpoint is annotated to the methyltransferase intended target family, where the subfamily is o-methyltransferase. […]

[2] = target: rat Constitutive Nitric Oxide Synthase (CNOS), Nos1 (gene 24598) (UniProt P29476); experiment: NVS_ENZ_rCNOS: NovaScreen (NVS) Enzymatic Assay for rat Constitutive Nitric Oxide Synthase (CNOS) (AID 2283236)
Sequence of rat Constitutive Nitric Oxide Synthase (CNOS), Nos1 (gene 24598) (P29476 whole entry, looked up): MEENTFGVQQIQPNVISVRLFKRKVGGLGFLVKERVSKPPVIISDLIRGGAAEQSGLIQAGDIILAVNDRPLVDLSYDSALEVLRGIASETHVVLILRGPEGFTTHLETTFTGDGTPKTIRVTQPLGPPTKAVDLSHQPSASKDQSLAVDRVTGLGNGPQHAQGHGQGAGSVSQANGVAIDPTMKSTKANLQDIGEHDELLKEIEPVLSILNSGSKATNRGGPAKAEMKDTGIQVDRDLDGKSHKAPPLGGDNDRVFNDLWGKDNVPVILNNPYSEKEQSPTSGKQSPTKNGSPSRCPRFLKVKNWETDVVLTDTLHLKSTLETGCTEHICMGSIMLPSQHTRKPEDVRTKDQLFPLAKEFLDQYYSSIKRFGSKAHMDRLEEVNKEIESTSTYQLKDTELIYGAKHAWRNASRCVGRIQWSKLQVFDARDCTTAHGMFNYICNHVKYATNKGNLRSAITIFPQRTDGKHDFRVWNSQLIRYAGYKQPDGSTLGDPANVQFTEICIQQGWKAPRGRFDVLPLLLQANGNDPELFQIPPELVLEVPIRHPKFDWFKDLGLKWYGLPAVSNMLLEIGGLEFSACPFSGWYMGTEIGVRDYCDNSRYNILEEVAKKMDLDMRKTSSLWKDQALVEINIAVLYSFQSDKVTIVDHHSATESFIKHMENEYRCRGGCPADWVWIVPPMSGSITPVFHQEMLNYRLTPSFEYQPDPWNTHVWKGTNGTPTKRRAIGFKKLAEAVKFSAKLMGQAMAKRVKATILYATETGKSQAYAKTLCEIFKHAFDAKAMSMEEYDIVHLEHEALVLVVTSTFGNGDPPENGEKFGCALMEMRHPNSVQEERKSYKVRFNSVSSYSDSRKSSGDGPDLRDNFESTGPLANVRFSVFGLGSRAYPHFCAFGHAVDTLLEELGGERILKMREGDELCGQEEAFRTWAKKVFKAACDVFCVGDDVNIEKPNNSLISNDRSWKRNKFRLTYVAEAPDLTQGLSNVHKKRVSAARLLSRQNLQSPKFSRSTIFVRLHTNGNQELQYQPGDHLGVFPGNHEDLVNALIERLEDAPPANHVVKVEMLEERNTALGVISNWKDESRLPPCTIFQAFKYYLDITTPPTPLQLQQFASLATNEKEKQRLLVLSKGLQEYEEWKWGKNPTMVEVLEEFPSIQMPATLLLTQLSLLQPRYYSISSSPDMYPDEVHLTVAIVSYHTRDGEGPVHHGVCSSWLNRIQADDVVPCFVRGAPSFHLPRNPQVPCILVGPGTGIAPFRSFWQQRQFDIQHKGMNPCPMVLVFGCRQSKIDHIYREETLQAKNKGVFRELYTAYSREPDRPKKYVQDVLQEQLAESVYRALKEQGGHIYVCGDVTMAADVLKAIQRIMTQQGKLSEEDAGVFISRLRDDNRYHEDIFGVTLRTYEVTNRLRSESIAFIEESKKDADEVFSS
How it was run: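 Single 25 uM duplicate screen, then concentration series to 50 uM for chemicals meeting threshold. Rat brain membrane-derived CNOS activity detected radiometrically by filtration and scintillation counting, 1 h after compound addition; DMSO as baseline.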

[3] = target: bovine Dopamine Receptor (DR), Non-selective Binding, DRD1 (gene 281125) (UniProt Q95136); experiment: NVS_GPCR_bDR_NonSelective: NovaScreen (NVS) G Protein-Coupled Receptor Assay for bovine Dopamine Receptor (DR), Non-selective Binding (AID 2283241)
Sequence of bovine Dopamine Receptor (DR), Non-selective Binding, DRD1 (gene 281125) (Q95136 whole entry, looked up): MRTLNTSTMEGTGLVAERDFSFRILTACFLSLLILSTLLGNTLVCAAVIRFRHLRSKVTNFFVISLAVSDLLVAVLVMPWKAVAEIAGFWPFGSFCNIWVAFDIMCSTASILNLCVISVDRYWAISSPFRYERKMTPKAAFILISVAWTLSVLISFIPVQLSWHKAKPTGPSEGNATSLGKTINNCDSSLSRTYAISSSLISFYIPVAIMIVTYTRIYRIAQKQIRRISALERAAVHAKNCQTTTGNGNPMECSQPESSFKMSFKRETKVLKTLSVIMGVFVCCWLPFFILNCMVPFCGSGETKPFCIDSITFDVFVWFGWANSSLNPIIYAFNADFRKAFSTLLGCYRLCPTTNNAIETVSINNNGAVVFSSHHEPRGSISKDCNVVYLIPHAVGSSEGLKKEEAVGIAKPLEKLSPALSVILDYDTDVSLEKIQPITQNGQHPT
How it was run: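 Filter-based radioligand binding with bovine striatal membrane, incubated 1 h; DMSO as negative baseline. Initial duplicate single-point test at 25 uM preceded concentration series for actives.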

[4] = tested on: bovine Histamine 1 Receptor (H1), gene 281231; experiment: NVS_GPCR_bH1: NovaScreen (NVS) G Protein-Coupled Receptor Assay for bovine Histamine 1 Receptor (H1) (AID 2283246)
How it was run: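 Hits from a 25 uM duplicate primary screen were retested in concentration series (top 50 uM); binding measured as scintillation-counted displacement of radioligand from bovine cerebellar membranes after 1 h, normalised to DMSO.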

[5] = target: Adenosine receptor A1 (Bos taurus) (UniProt P28190); experiment: NVS_GPCR_bAdoR_NonSelective: NovaScreen (NVS) G Protein-Coupled Receptor Assay for bovine Adenosine Receptor (AdoR), Non-selective Binding (AID 2283244)
Sequence of Adenosine receptor A1 (Bos taurus) (P28190 whole entry, looked up): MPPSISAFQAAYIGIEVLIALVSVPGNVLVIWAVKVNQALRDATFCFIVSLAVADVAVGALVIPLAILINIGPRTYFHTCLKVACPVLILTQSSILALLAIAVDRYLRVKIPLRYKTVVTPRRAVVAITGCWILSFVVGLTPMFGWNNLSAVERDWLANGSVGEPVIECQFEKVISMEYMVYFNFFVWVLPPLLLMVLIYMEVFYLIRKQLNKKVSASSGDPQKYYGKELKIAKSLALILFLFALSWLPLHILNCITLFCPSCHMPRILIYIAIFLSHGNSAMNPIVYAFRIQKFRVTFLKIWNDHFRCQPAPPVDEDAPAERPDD
How it was run: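 Cell-free binding with membranes from bovine striatum: radioligand displaced by test chemical, read after 1 h by filtration and scintillation. Single-point 25 uM duplicate primary, 50 uM top concentration in follow-up curves, DMSO baseline.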

In the case of O=C(OC[C@H]1O[C@@H](OC(=O)c2cc(O)c(O)c(OC(=O)c3cc(O)c(O)c(O)c3)c2)[C@H](OC(=O)c2cc(O)c(O)c(OC(=O)c3cc(O)c(O)c(O)c3)c2)[C@@H](OC(=O)c2cc(O)c(O)c(OC(=O)c3cc(O)c(O)c(O)c3)c2)[C@@H]1OC(=O)c1cc(O)c(O)c(OC(=O)c2cc(O)c(O)c(O)c2)c1)c1cc(O)c(O)c(OC(=O)c2cc(O)c(O)c(O)c2)c1, the AC50 [1] is reported as 0.371 µM (active).
With CN(C)c1ccc(N=NS(=O)(=O)O)cc1 the outcome [2] was “inactive”.
In the case of COc1cccc(-c2ccc(/C=C\CN3CCCCCC3)cc2Cl)c1, the AC50 [2] is reported as 29.9 µM (active), the AC50 [3] is reported as 36.4 µM (active) and the AC50 [4] is reported as 8.81 µM (active).
With CCOc1cccc(-n2cc(C(=O)N3CCN(c4cc(C(=O)O)c5ccccc5c4)CC3)nc2-c2ccc(C)cc2)c1 the outcome [5] was “inactive”.
For CC(C)CCO, the outcome [1] was “inactive”.
For Cn1c(=O)c2c(ncn2C)n(C)c1=O, the AC50 [5] was 25 µM (active).
With Cc1ccc(C)c(O)c1 the outcome [5] was “inactive”.
For CCCN(C1CCN(C(=O)C2CCNCC2)CC1)[C@@H]1CCc2ccc(OC)cc2C1, the AC50 [4] was 11.6 µM (active).
In the case of O=c1[nH]c2ccc(S(=O)CCN3CCC(Cc4ccc(F)cc4)CC3)cc2o1 (stereo unspecified), the AC50 [4] is reported as 3.91 µM (active).
